Reference: PubChem BioAssay (EPA / NIEHS)
Active and inactive are the calls of the source. Rule for the calls: active = hit-call score of the fitted dose curve at least 0.9, where 1 is the maximum; inactive = score below 0.9.

Columns and labels:
[1] = read-out: TIMP metallopeptidase inhibitor 2 (TIMP2), TIMP2 (gene 7077); experiment: BSK_KF3CT_TIMP2: BioMAP Diversity Plus: KF3CT Assay for TIMP metallopeptidase inhibitor 2 (TIMP2) Biomarker Activity (AID 2283071); settings: primary human keratinocytes with fibroblasts; actives raise or lower the signal
Procedure, shortened: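 Cells: human keratinocytes co-cultured with foreskin fibroblasts. Treat with chemical, 24 h. Measure TIMP-2 by ELISA; fit curves bidirectionally vs DMSO baseline.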

[2] = read-out: Transforming growth factor beta 1 (TGFb1), TGFB1 (gene 7040); experiment: BSK_KF3CT_TGFb1: BioMAP Diversity Plus: KF3CT Assay for Transforming growth factor beta 1 (TGFb1) Biomarker Activity (AID 2283072); settings: primary human keratinocytes with fibroblasts; actives raise or lower the signal
Procedure, shortened: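 Primary human skin cells (keratinocytes, foreskin fibroblasts) were co-cultured, exposed to test chemical and sampled at 24 h. TGF-b1 levels were measured by ELISA and fitted bidirectionally relative to DMSO.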

[3] = read-out: C-C motif chemokine 2 (Homo sapiens) (UniProt P13500); experiment: BSK_KF3CT_MCP1: BioMAP Diversity Plus: KF3CT Assay for Monocyte Chemoattractant Protein 1 (MCP1/CCL2) Biomarker Activity (AID 2283073); settings: primary human keratinocytes with fibroblasts; actives raise or lower the signal
Procedure, shortened: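 ELISA read-out of MCP-1, 24 h post-dose, in primary human skin keratinocytes co-cultured with fibroblasts. Parallel SRB staining monitors cytotoxicity; changes fitted both directions relative to DMSO.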

[4] = read-out: Matrix Metallopeptidase 9 (MMP9), MMP9 (gene 4318); experiment: BSK_KF3CT_MMP9: BioMAP Diversity Plus: KF3CT Assay for Matrix Metallopeptidase 9 (MMP9) Biomarker Activity (AID 2283074); settings: primary human keratinocytes with fibroblasts; actives raise or lower the signal;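 for AC50: MMP9 protein level quantified by ELISA in the co-culture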
Procedure, shortened: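 Human keratinocyte and foreskin fibroblast co-culture exposed to chemicals for 24 h; MMP9 biomarker measured by ELISA, bidirectional fitting relative to DMSO; cytotoxicity tracked by SRB total protein staining in parallel cultures.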

[5] = read-out: urokinase plasminogen activator (uPA), PLAU (gene 5328); experiment: BSK_KF3CT_uPA: BioMAP Diversity Plus: KF3CT Assay for urokinase plasminogen activator (uPA) Biomarker Activity (AID 2283075); settings: primary human keratinocytes with fibroblasts; actives raise or lower the signal
Procedure, shortened: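 Primary human keratinocyte/foreskin fibroblast co-culture exposed to chemical; uPA measured by ELISA at 24 h. Bidirectional fit versus DMSO, with parallel SRB total-protein staining for cytotoxicity.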

[6] = read-out: CD40, CD40 (gene 958); experiment: BSK_LPS_CD40: BioMAP Diversity Plus: LPS Assay for CD40 Biomarker Activity (AID 2283076); settings: primary human HUVEC with PBMC; actives raise or lower the signal
Procedure, shortened: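 In the LPS system of human endothelial cells with peripheral blood mononuclear cells, CD40 levels were read by ELISA 24 h post-treatment. Signal changes in either direction were fitted against the DMSO baseline, with parallel SRB protein staining.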

[7] = read-out: E-selectin (Homo sapiens) (UniProt P16581); experiment: BSK_LPS_Eselectin: BioMAP Diversity Plus: LPS Assay for Eselectin Biomarker Activity (AID 2283077); settings: primary human HUVEC with PBMC; actives raise or lower the signal
Procedure, shortened: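 E-selectin ELISA on LPS-stimulated endothelial cell/PBMC co-cultures, read 24 h post-treatment; gains and losses fitted against DMSO. Parallel SRB staining (0.1% SRB after 10% TCA fixation, 560 nm) flags overt cytotoxicity.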

[8] = BSK_LPS_SRB: Viability Assessment in the BioMAP Diversity Plus: LPS Assay (AID 2283079); settings: primary human HUVEC with PBMC;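 note: total protein by sulforhodamine B absorbance as a cytotoxicity measure; measured one day after compound addition; fitted in both directions against DMSO so loss or gain of signal counts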
Procedure, shortened: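 SRB viability endpoint: cells fixed with 10% TCA, stained with 0.1% SRB, read at 560 nm, 24 h post-dose. HUVEC/PBMC co-culture; signal change in either direction scored relative to DMSO.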

[9] = read-out: Interleukin-1 alpha (IL1a), IL1A (gene 3552); experiment: BSK_LPS_IL1a: BioMAP Diversity Plus: LPS Assay for Interleukin-1 alpha (IL1a) Biomarker Activity (AID 2283080); settings: primary human HUVEC with PBMC; actives raise or lower the signal
Procedure, shortened: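 Readout is IL-1a level by ELISA, 24 h post-dose, fitted as gain or loss relative to DMSO. System: LPS-activated human primary co-culture of vascular endothelium and peripheral blood mononuclear cells, with parallel SRB total-protein cytotoxicity.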

[10] = read-out: Monocyte Chemoattractant Protein-1 (MCP1), CCL2 (gene 6347); experiment: BSK_LPS_MCP1: BioMAP Diversity Plus: LPS Assay for Monocyte Chemoattractant Protein-1 (MCP1) Biomarker Activity (AID 2283081); settings: primary human HUVEC with PBMC; actives raise or lower the signal;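 for AC50: secreted MCP-1 protein quantified by ELISA in culture supernatant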
Procedure, shortened: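 Secreted MCP-1 read by ELISA at 24 h post-dosing in an LPS-activated co-culture of endothelial cells with peripheral blood mononuclear cells. Fits run in both directions, DMSO as baseline; parallel SRB staining tracks overt cytotoxicity.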

[11] = BSK_LPS_PGE2: BioMAP Diversity Plus: LPS Assay for Prostaglandin E2 (PGE2) Biomarker Activity (AID 2283082); settings: primary human HUVEC with PBMC; actives raise or lower the signal
Procedure, shortened: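 LPS-activated HUVEC/PBMC co-culture; cmpd dosed, 24 h; PGE2 by ELISA; bidirectional fit vs DMSO; SRB (0.1%, TCA-fixed, 560 nm) in parallel plates for overt cytotox.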

[12] = read-out: Macrophage colony-stimulating factor (MCSF), CSF1 (gene 1435); experiment: BSK_LPS_MCSF: BioMAP Diversity Plus: LPS Assay for Macrophage colony-stimulating factor (MCSF) Biomarker Activity (AID 2283083); settings: primary human HUVEC with PBMC; actives raise or lower the signal
Procedure, shortened: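 Bidirectional fitting against DMSO was applied to M-CSF levels read by ELISA at 24 h post-dose. The system pairs human umbilical vein endothelium with peripheral blood mononuclear cells; parallel SRB staining tracked cytotoxicity.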

[13] = read-out: Tissue Factor, F3 (gene 2152); experiment: BSK_LPS_TissueFactor: BioMAP Diversity Plus: LPS Assay for Tissue Factor Biomarker Activity (AID 2283084); settings: primary human HUVEC with PBMC; actives raise or lower the signal
Procedure, shortened: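 Compound was added to an endothelial cell/PBMC co-culture, and after 24 h tissue factor (CD142) was read by ELISA. Gain or loss of signal was fitted against a DMSO baseline, and parallel SRB staining (560 nm) tracked overt cytotoxicity.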

[14] = read-out: Tumor necrosis factor (Homo sapiens) (UniProt P01375); experiment: BSK_LPS_TNFa: BioMAP Diversity Plus: LPS Assay for Tumour Necrosis Factor alpha (TNFa) Biomarker Activity (AID 2283085); settings: primary human HUVEC with PBMC; actives raise or lower the signal
Procedure, shortened: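 Read-out is ELISA of TNFa in primary human endothelial cell–PBMC co-cultures at 24 h after compound. Activity in either direction was fitted against DMSO.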

[15] = read-out: Vascular cell adhesion molecule 1 (VCAM1), VCAM1 (gene 7412); experiment: BSK_LPS_VCAM1: BioMAP Diversity Plus: LPS Assay for Vascular cell adhesion molecule 1 (VCAM1) Biomarker Activity (AID 2283086); settings: primary human HUVEC with PBMC; actives raise or lower the signal
Procedure, shortened: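 HUVEC + PBMC co-culture, LPS system; compound 24 h; VCAM-1 by ELISA; bidirectional fit vs DMSO control; parallel SRB (0.1%, TCA-fixed, 560 nm) for cytotoxicity.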

[16] = read-out: CD38, CD38 (gene 952); experiment: BSK_SAg_CD38: BioMAP Diversity Plus: SAg Assay for CD38 Biomarker Activity (AID 2283087); settings: primary human HUVEC with PBMC; actives raise or lower the signal
Procedure, shortened: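 Human HUVEC plus PBMC co-culture stimulated with superantigen; CD38 measured by ELISA 24 h after chemical dosing. Fluorescence read-out, bidirectional fit against DMSO; cytotoxicity tracked in parallel by SRB and Alamar Blue.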

[17] = read-out: CD40, CD40 (gene 958); experiment: BSK_SAg_CD40: BioMAP Diversity Plus: SAg Assay for CD40 Biomarker Activity (AID 2283088); settings: primary human HUVEC with PBMC; actives raise or lower the signal
Procedure, shortened: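 CD40 is measured by fluorescence ELISA in an endothelial/PBMC primary human co-culture at 24 h post-dose. Fitting is bidirectional, DMSO baseline. Parallel SRB staining (560 nm) flags cytotoxicity.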

[18] = read-out: CD69, CD69 (gene 969); experiment: BSK_SAg_CD69: BioMAP Diversity Plus: SAg Assay for CD69 Biomarker Activity (AID 2283089); settings: primary human HUVEC with PBMC; actives raise or lower the signal;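 for AC50: cell surface CD69 protein quantified by ELISA with fluorescence detection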
Procedure, shortened: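 ELISA, fluorescence read-out: CD69 on human umbilical vein endothelial cell + PBMC co-culture, 24 h post-dosing. Gain or loss of signal fitted bidirectionally against DMSO baseline.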

[19] = read-out: Monocyte Chemoattractant Protein-1 (MCP1), CCL2 (gene 6347); experiment: BSK_SAg_MCP1: BioMAP Diversity Plus: SAg Assay for Monocyte Chemoattractant Protein-1 (MCP1) Biomarker Activity (AID 2283090); settings: primary human HUVEC with PBMC; actives raise or lower the signal
Procedure, shortened: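 MCP-1 levels in the endothelial–PBMC SAg co-culture were quantified by ELISA at 24 h post-dosing; both increases and decreases versus DMSO scored. Cytotoxicity monitored by SRB total protein in parallel cultures.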

[20] = read-out: Interleukin-8 (IL8), CXCL8 (gene 3576); experiment: BSK_LPS_IL8: BioMAP Diversity Plus: LPS Assay for Interleukin-8 (IL8) Biomarker Activity (AID 2283078); settings: primary human HUVEC with PBMC; actives raise or lower the signal
Procedure, shortened: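 ELISA read-out of IL-8 after 24 h chemical treatment of LPS-activated endothelial/PBMC human primary co-cultures. Changes either up or down relative to DMSO; overt cytotoxicity checked by sulforhodamine B staining in parallel wells.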

Measured: AC50

Sequence of Tumor necrosis factor (Homo sapiens) (P01375 whole entry, looked up): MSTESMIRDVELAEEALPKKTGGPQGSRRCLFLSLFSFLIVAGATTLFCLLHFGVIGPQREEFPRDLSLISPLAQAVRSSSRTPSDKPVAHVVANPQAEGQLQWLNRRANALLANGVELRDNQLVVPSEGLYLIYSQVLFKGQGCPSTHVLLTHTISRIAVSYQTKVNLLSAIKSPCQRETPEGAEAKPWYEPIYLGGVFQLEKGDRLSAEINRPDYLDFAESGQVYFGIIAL
Sequence of E-selectin (Homo sapiens) (P16581 whole entry, looked up): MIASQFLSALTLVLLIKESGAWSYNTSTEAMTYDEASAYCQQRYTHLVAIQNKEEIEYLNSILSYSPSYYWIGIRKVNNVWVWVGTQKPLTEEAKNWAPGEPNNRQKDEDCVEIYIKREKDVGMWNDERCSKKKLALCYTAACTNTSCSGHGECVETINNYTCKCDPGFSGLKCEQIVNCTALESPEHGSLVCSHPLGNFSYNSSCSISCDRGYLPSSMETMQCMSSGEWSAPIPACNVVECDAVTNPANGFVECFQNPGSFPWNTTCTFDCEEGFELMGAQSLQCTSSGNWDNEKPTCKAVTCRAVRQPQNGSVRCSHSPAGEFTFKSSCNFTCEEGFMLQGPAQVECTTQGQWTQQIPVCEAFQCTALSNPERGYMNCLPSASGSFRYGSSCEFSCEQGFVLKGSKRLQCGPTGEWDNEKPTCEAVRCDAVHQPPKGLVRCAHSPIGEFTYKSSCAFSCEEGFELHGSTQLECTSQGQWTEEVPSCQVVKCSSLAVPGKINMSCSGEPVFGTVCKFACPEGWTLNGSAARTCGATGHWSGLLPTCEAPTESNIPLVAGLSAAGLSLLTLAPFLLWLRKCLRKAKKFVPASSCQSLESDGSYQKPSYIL

Cc1ccc(O)c(C(C)(C)C)c1
active: [1] 24.9 µM | [2] 20 µM | [3] 36.6 µM | [4] 30.9 µM | [5] 36.6 µM | [6] 30.4 µM | [7] 30.4 µM | [8] 31 µM | [9] 36.2 µM | [10] 33 µM | [12] 36.9 µM | [13] 30.4 µM | [14] 34.8 µM | [15] 36.8 µM | [16] 37 µM | [17] 35.5 µM | [18] 30.9 µM | [19] 36.6 µM
inactive: [11]

O=C(O)c1cn(-c2ccc(F)cc2)c2cc(N3CCNCC3)c(F)cc2c1=O
not listed: [20]
inactive: all other assays above

O=C=NC1CCC(CC2CCC(N=C=O)CC2)CC1 (stereo unspecified)
active: [5] 0.016 µM | [13] 3.97 µM | [14] 2.2 µM
not listed: [20]
inactive: all other assays above

COC(=O)c1ccc(C)cc1
inactive: all assays above

CCCCCCCCC=O
inactive: all assays above

Cc1ccc2n[nH]nc2c1
not listed: [20]
inactive: all other assays above
